Screens (PubChem)
Sampled rows, rich in hits. Any-hit rate of the full collection: about 0.97%.
SK-BR-3 tox 24h: SK-BR-3 proliferation inhibitors. SK-BR-3 viability, CellTiter-Glo ATP luminescence, 24 h; active compounds read low. viability, % at 10 µM. 41,000 tested, 0.47% active;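 active = viability at or below the median of all test compounds minus 3 SD, in both replicates if run twice, cut at about 45% in these data; inconclusive = duplicate replicates that disagree with each other; inactive = viability above that cutoff in every replicate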;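 note: 100% = median untreated cell wells and 0% = median positive control drug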
Her2 expr inh: Her2 kinase expression inhibition | P04626 | SKBR-3 HER2 protein level, AlphaScreen, 18-24 h; active compounds read low | HER2 level % of control, % at 10 µM | 65,000 tested, 0.69% active;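 active = HER2 level under 5% of the carrier-only control; inconclusive = no clear call, values can overlap the other calls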;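 note: 100% = DMSO carrier and 0% = 500 nM PU-H71 HSP90 inhibitor; lower value means stronger loss of Her2 protein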
Target sequence (P04626 whole entry, looked up): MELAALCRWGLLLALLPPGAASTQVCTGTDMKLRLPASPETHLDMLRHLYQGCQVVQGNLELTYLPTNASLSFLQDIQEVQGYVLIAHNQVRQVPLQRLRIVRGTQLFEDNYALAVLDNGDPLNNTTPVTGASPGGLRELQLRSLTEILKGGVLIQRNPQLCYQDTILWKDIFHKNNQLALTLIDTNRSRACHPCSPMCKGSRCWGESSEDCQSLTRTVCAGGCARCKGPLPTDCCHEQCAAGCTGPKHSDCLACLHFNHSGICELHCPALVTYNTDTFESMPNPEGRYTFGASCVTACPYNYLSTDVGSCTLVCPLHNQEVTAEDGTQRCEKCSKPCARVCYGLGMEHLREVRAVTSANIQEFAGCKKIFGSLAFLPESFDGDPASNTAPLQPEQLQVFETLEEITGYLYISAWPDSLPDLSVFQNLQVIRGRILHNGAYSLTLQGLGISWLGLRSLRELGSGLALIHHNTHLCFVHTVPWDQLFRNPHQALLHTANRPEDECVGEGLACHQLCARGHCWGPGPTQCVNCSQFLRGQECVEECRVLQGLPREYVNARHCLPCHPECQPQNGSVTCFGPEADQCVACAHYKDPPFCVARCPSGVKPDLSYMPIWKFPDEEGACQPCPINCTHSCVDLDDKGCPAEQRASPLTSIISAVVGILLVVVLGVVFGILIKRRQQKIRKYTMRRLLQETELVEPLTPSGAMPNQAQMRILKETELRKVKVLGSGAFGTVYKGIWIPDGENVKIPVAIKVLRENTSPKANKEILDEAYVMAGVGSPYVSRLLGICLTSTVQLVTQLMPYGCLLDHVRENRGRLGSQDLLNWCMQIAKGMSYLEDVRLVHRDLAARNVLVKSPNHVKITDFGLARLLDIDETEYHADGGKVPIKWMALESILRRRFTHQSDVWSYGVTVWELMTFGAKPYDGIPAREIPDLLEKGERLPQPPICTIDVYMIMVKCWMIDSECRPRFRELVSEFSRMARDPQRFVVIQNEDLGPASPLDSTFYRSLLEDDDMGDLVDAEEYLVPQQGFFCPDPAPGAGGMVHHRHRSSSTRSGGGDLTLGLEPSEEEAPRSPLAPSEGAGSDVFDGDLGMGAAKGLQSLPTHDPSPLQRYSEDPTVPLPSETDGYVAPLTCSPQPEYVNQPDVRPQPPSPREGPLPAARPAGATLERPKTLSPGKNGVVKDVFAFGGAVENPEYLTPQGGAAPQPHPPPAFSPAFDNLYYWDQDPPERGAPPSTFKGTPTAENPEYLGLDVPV
mHtt clearance: mutant huntingtin protein clearance | HeLa Exon1htt(103Q)mCFP, aggregate imaging; zero = plate's median compound well | inhibition, % at 1.5 µM | 47,000 tested, 0.42% active;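 active = inhibition of aggregate fluorescence above about 70%, also judged a hit by eye on the cell image, limit read from the data, passing the limit was not always enough; inconclusive = no rule stated for this call; inactive = not judged a hit on image review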;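 note: cells exposed to compound for three days before fixation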
* marks the source's active call; other numbers are inactive results; ? = inconclusive; · = not tested or not shown.

SMILES	SK-BR-3 tox 24h	Her2 expr inh	mHtt clearance
CCc1ccc(N=c2c([N+](=O)[O-])nn(-c3ccccc3)n2O)cc1	·	·	70.9*
CCN(CC)c1ccc2c(Cl)c(Br)c(=O)oc2c1	?	-27.5*	·
COc1ccc(CCC(=O)NC2=NCCS2)cc1OC	·	88.8	·
Cc1onc(-c2ccccc2)c1C(=O)Nc1sc2c(c1C#N)CCC2	43.9*	68.2	·
COc1cc(NC(=O)Nc2cccc(C(C)=O)c2)cc(OC)c1OC	95.0	98.5	75.2*
C=C(C)Cn1c(Sc2nc3ccccc3[nH]2)nc2c1c(=O)[nH]c(=O)n2C	101.5	93.0	17.9
O=C(Nc1nccs1)c1cccc(S(=O)(=O)N2CCOCC2)c1	86.8	·	-4.5
CCCCS(=O)(=O)/C=C\C1C2C=CC(C2)C1S(=O)(=O)CCCC (configuration not stated)	·	108.0	30.7
CC(C)C(=O)N(Cc1cc2ccccc2[nH]c1=O)C(C)(C)C	95.0	-26.7*	·
CCCCCCNC(=O)C(C#N)c1nc2ccccc2nc1N1CCCC1 (configuration not stated)	72.4	105.2	-5.3
O=C(CSc1ccc2nnc(-c3ccccn3)n2n1)NCc1ccco1	·	82.0	0.0
CCOc1ccc(C(c2nnnn2Cc2ccccc2)N2CCN(C(=O)c3ccco3)CC2)cc1 (configuration not stated)	40.9*	118.0	17.9
Cc1ccc(S(=O)(=O)NCC2CCC(C(=O)NCc3ccco3)CC2)cc1 (configuration not stated)	·	110.5	-10.3
O=C(NCc1ccccc1)C(c1ccncc1)N(C(=O)c1csnn1)C1CC1 (configuration not stated)	·	·	53.3
COc1cccc(OC)c1C(=O)Nc1cccc(C(C)=O)c1	·	91.3	6.8
COC(=O)CC1=C(C(=O)OC)C(c2ccncc2)C(C#N)=C(N)O1 (configuration not stated)	88.1	69.0	·
CCOC(=O)c1c(C)[nH]c(C(=O)OC/C(O)=C(\C#N)c2nc3ccccc3[nH]2)c1C	·	-3.7*	-6.0
CCn1c(CSc2nnc(-c3ccc4c(c3)OCO4)o2)nc2cc(S(=O)(=O)N(C)C)ccc21	·	83.5	·
COc1ccccc1-c1cc(C(=O)NCCc2ccccc2)no1	·	·	78.6*
COc1ccc(-c2oc3ncnc(NCCCN4CCOCC4)c3c2-c2ccc(OC)cc2)cc1	66.6	-2.9*	-3.2
Cc1ccc(NC(=S)NC(NC(=O)c2ccccc2C)C(Cl)(Cl)Cl)c(C)c1 (configuration not stated)	·	·	-5.7
O=C(Nc1ccc2c(c1)OCO2)c1cnn2cccnc12	96.9	-20.6*	7.6
COc1c(Cl)cc(Cl)cc1C(=O)Nc1ccccc1N1CCN(C(C)=O)CC1	77.4	72.8	·
COCCSc1ccccc1C(=O)Nc1nnc(COC)s1	87.1	81.9	·
c1ccc2[nH]c(CSc3ncnc4c3oc3ccccc34)nc2c1	120.0	75.8	74.8*
SMILES	SK-BR-3 tox 24h	Her2 expr inh	mHtt clearance
CCN1CCN(C(=O)c2sc3nc(C)nc(N4CCC(C)CC4)c3c2C)CC1	83.0	78.0	·
Cc1ccc(Cn2c(NCCCn3ccnc3)nc3c2c(=O)n(C)c(=O)n3C)cc1	·	116.8	·
CC(C)CNC(=O)c1cccc(NC(=O)C2CCCO2)c1 (configuration not stated)	98.0	107.1	·
CN(Cc1ccccc1)Cc1nc2c([nH]1)c(=O)n(C)c(=O)n2C	·	97.0	·
CCCCN(C(=O)Cn1nnc2ccccc21)C(C(=O)NCCOC)c1ccccc1 (configuration not stated)	·	·	-8.4
COC(=O)c1[nH]c2ccc(C)cc2c1NC(=O)C(C)N1CCN(C2CCCCC2)CC1 (configuration not stated)	87.3	106.1	-13.4
CCn1cnc2cc(NCc3ccc(C)cc3)ccc21	80.3	79.7	·
CCNC(=O)c1nc[nH]c1C(=O)NCC	94.6	-21.8*	-25.8
Nc1nc(SCC(=O)NCc2ccccc2)n[nH]1	90.8	80.7	-11.2
COc1ccc(Cn2c(C)ccc2C)cc1	79.2	71.4	·
Cc1csc(SCc2c(C(=O)O)oc3ccccc23)n1	·	85.0	25.6
Cc1ccc2nsnc2c1S(=O)(=O)NCCc1c(C)[nH]c2ccc(F)cc12	·	·	28.8
Cc1ccc(-c2nnn(CC(=O)N(CC(=O)NCc3ccccc3)c3cccc(C)c3C)n2)o1	50.8	73.6	8.7
COc1ccc(Cl)cc1C(=O)Nc1ccccc1N1CCN(C)CC1	78.6	-17.8*	·
CN(C)CCCOC(=O)Cc1ccc(Cl)cc1	84.6	95.3	-8.1
CC(=O)c1sc2nc(-c3cccs3)cc(C(F)(F)F)c2c1N	108.1	-2.8*	-7.3
O=[N+]([O-])c1nn(-c2ccc3c(c2)OCCO3)n(O)c1=NC1CCCCC1	·	·	-468.2
Cc1nc(SCC(=O)Nc2ccc3c(c2)OCCO3)c2oc3ccccc3c2n1	·	·	-50.9
CCCc1nc(SCC(=O)NCc2ccc3c(c2)OCO3)c2c(=O)n(C)c(=O)n(C)c2n1	·	62.6	·
CC(C)(C)C(=O)/C(C#N)=c1\s/c(=C\c2ccncc2)c(=O)n1CCCN1CCOCC1	·	74.3	·
CC(NC(=O)OCc1ccccc1)C(=O)N1CC(O)CC1C(=O)O (configuration not stated)	104.3	79.7	-79.7
CCCc1cc(=O)[nH]c(SCC(=O)c2c(N)n(C)c(=O)n(C)c2=O)n1	34.1*	80.7	·
COc1ccc(NCc2nnc(SCC(=O)c3ccc(OC)cc3)n2C)cc1	74.9	-43.0*	·
CCCCS(=O)(=O)/C=C\C=C/S(=O)(=O)CCCC	38.0*	-17.3*	53.9
CSCC[C@H](NC(=O)NCc1ccc(F)cc1)C(=O)O	100.0	-15.0*	-15.9
SMILES	SK-BR-3 tox 24h	Her2 expr inh	mHtt clearance
COC(=O)C1=C(N)OC2=C(C(=O)CC(C)(C)C2)C1c1ccoc1 (configuration not stated)	·	109.1	8.8
O=C(O)CNc1nc(Cl)ccc1[N+](=O)[O-]	·	·	0.5
Cc1cc2nnc(SC(C)C)n2c2ccccc12	·	·	65.6
Cc1cc(C)n(-c2c(F)c(F)c(CN3CCOCC3)c(F)c2F)n1	96.9	-20.7*	·
CCOC(=O)c1c(NC(=O)CSc2nnc3c(n2)[nH]c2ccccc23)sc2c1CCN(C)C2	·	·	-37.9
CCOC(=O)c1[nH]cnc1C(=O)O	84.4	106.8	-15.7
COc1ccc(N2C(=O)CC(Sc3nc(C)cc(C)c3C#N)C2=O)cc1 (configuration not stated)	·	·	3.4
CCC(=O)NC(Nc1ncc(C)s1)(C(=O)OC)C(F)(F)F (configuration not stated)	·	·	70.2*
O=C(NCCCn1ccnc1)c1ccc(Br)c(S(=O)(=O)N2CCOCC2)c1	·	·	6.4
Cc1ccc(NC(=O)c2ccc(S(=O)(=O)N3CCCCC3)cc2)cc1	·	·	-30.6
Cc1c(C(=O)Nc2nccs2)sc2nc(-c3cccs3)cc(C(F)(F)F)c12	·	·	-40.9
COc1ccc(S(=O)(=O)c2ccc(OC)c(OC)c2)cc1OC	84.2	97.5	·
O=c1[nH]nc(Sc2ncnc3sccc23)n1CCc1ccccc1	·	43.3	-25.9
Cc1ccccc1Nc1nc(N)nc(CSc2nnnn2-c2ccccc2)n1	·	162.7	25.9
Cc1ccc(-c2nn3c(C)nnc3s2)cc1NC(=O)c1ccc(-c2cccc(Cl)c2)o1	33.0*	16.1	-63.9
